KCNH2 3.1 block – inhibitors of human KCNH2 3.1 potassium channel isoform | U2OS KCNH2 3.1, thallium flux FluxOr; stronger effect = lower value | activity change, % (tested at about 1.8 µM) | hit rate 0.95% among 340,000;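 active = maximum activity change below -70%; inconclusive = maximum activity change from -70% to -50%; inactive = maximum activity change above -50%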;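 note: thallium influx rate constant from kinetic fluorescence after stimulation buffer; % is set by controls: 0 for no effect and ±100 for the full control effect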
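Channel expression came from 3.1 mutant virus (1.77 x 10^8 /mL) applied to suspended U2OS cells for 4 h. Flux was tracked with FluxOr dye plus Red40 quencher, and kinetic rate constants normalized to controls.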
GLP1R cytotox – cytotoxicity in counter-screen for GLP-1R inverse agonists; AID 624418; hit rate 0.13% among 410,000; Potency, µM (doses to about 38.3 µM), for the others: top-dose activity change, negative = inhibition, most hits filed as inhibitors; HEK293 cAMP-luciferase reporter cells, luminescence, 24 h;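 note: loss of luciferase light is scored as toxicity; potency is the fitted concentration of half-maximal effect; % is set by controls: 0 for no effect and ±100 for the full control effect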
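Here, cytotoxicity is scored as loss of luminescence. The MLSMR collection was tested on cells seeded in medium containing 10% Nu serum, with a 24 hr compound exposure preceded by 12 hours of culture.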
GLP1R inv ag – inverse agonists of human GLP-1 receptor; AID 624417; HEK293 GLP-1R CRE-luciferase, luminescence, 24 h; GLP-1R form is constitutively active; Potency, µM (highest dose often 38.3 µM), for the others: at the highest dose activity change, negative = inhibition, most hits filed as inhibitors; P43220; hit rate 1.6% among 410,000; note: potency is the fitted concentration of half-maximal effect; % is set by controls: 0 for no effect and ±100 for the full control effect; nearly all actives have a fitted effect of over 55% in size
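Cells are plated, allowed 12 hours at 37 deg C, then treated with compounds for 24 hr before luciferase detection reagent is added and luminescence is read after 12 min at room temperature. The HEK293 line carries constitutively active GLP-1R with a cAMP-responsive reporter.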
hERG WT inh – KCNH2 (human, wildtype) channel inhibition; Q12809; U2OS, BacMam KCNH2, thallium flux FluxOr; stronger effect = lower value; activity change, % at 1.84 µM; hit rate 0.37% among 340,000; AID 720551;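 active = maximum activity change below -70%; inconclusive = maximum activity change between -70% and -50%; inactive = maximum activity change above -50%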; note: % is set by controls: 0 for no effect and ±100 for the full control effect
Target sequence (Q12809 whole entry, looked up): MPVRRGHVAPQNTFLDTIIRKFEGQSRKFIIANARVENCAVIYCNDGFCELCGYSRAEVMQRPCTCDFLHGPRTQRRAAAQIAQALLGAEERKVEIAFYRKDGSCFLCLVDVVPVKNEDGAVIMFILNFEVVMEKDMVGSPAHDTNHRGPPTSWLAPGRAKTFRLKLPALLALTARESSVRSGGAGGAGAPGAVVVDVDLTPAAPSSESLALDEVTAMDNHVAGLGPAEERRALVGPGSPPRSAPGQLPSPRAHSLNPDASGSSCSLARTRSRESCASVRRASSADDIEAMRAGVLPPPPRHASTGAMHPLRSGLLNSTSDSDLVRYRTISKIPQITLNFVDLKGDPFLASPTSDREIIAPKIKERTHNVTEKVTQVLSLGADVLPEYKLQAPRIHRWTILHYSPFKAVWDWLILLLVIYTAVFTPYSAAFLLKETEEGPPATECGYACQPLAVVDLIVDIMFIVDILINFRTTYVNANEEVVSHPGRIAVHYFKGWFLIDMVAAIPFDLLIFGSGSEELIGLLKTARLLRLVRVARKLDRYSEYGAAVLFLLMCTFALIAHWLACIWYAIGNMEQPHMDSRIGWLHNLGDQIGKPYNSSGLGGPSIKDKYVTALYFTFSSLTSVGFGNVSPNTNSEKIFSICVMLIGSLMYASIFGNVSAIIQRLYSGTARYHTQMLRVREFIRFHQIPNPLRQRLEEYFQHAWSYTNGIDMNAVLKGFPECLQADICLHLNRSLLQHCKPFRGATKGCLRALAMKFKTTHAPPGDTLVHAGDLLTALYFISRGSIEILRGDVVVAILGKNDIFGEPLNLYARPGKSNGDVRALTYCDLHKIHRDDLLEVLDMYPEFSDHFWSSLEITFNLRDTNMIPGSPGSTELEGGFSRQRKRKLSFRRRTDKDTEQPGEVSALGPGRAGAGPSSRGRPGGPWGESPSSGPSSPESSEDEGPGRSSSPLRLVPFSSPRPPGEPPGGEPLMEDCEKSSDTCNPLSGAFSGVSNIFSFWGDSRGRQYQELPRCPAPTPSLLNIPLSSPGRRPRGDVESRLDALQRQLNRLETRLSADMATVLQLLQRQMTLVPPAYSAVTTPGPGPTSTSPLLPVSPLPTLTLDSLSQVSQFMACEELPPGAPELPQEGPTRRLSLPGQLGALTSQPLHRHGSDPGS
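U2OS cells were transduced with wild-type KCNH2 virus (2.03 x 10^8 / mL) for 4 h at room temperature, then cultured overnight at 37 C. Thallium flux was read with FluxOr dye. Rate constants were normalized to DMSO controls.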
GLS inh – glutaminase GLS (human) inhibition; O94925; GLS enzymatic activity, qHTS titration; Potency, µM (highest dose often 45.5 µM), for inactives: top-dose activity change, negative = inhibition, actives largely listed as inhibitors; hit rate 0.21% among 410,000; AID 624170; note: potency is the fitted concentration of half-maximal effect; % is set by controls: 0 for no effect and ±100 for the full control effect
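Human kidney-isoform GLS in 45 mM KH2PO4 pH 8.2, 0.02% Tween-20, with compound, started with 1mM L-Glutamine (added stock). Glutamate oxidase/HRP/Amplex red coupled fluorescence read at start and after 30 min at RT.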
GLP-1R agonist – activates the human GLP-1 receptor; HEK293 GLP-1R CRE-luciferase, luminescence, 4-6 h; cells express a hypersensitive GLP-1R form; hit rate 0.007% among 380,000; Potency, µM (highest dose often 45.6 µM), inactives show top-dose activation, usual class: activators; P43220; note: potency is the fitted concentration of half-maximal effect; % of control where 0% means no effect
Active calls of the source: *; ? = inconclusive; / = no result given. A selection: hits, their analogues and other compounds. The true share with any hit is near 2.8%. Unless noted, calls come from the whole dose curve; as a rule, active = well fitted curve in the direction sought with a large enough effect; inconclusive = small, poorly fitted or top-dose-only effect, or another doubt; inactive = no such curve, though single readings can be large; an effect the other way counts as inactive or inconclusive.

SMILES | KCNH2 3.1 block | GLP1R cytotox | GLP1R inv ag | hERG WT inh | GLS inh | GLP-1R agonist
CCc1cnc2c(c1SCc1cc(OC)cc(OC)c1)c(=O)n(C)c(=O)n2C | / | 2% | 19% | / | 3% | /
O=C(NC(NC(=S)Nc1c(Cl)cccc1Cl)C(Cl)(Cl)Cl)c1cccc([N+](=O)[O-])c1 (centres undefined) | -8 | 13µM* | 5µM* | -1 | -5% | -25%
C=CC(=O)N1C/C(=C/c2ccc(Cl)cc2)C(=O)/C(=C\c2ccc(Cl)cc2)C1 | -24 | 3.2µM* | ? | 16 | -11% | -2%
O=C(Nc1ccc(F)cc1)Nc1ccc(N2CCCC2)c(S(=O)(=O)Nc2ccccc2Cl)c1 | -114* | -6% | ? | -8 | 8% | -9%
CCCc1cc(=O)oc2cc(C)c(CN3CCCC3)c(O)c12 | -2 | -2% | 22% | -3 | 10µM* | -10%
CCOCCCNC(=O)c1cc(Sc2cccc(Cl)c2)nc2ccccc12 | / | -4% | ? | / | 1% | 8%
O=C(CN1CCN(C(=O)C2CCCO2)CC1)Nc1ccc(Br)cc1 (centres undefined) | -6 | 2% | 25% | 18 | -1% | 8%
C=CCNC(=S)N1CCN(c2ncc(C(F)(F)F)cc2Cl)CC1 | -6 | -10% | 8.9µM* | 0 | 13% | 18%
CC(C)CCN(CC(=O)NCc1ccc(F)cc1)S(=O)(=O)c1ccccc1F | -17 | 22% | ? | 4 | -12% | 16%
COc1cc(/C=C/CN2CCC(C(=O)NC(c3ccc(F)cc3)c3ccc4ccccc4n3)CC2)ccc1OC(C)=O (centres undefined) | / | ? | 10µM* | / | 3% | -5%
Cc1cccc(N(CC(=O)Nc2ccccc2C(F)(F)F)S(=O)(=O)c2ccccc2)c1C | / | 1% | 11µM* | / | -10% | -6%
COc1ccc(OCCNC(=O)C2(C)CCN2Cc2ccc3ccccc3c2)cc1 (centres undefined) | / | 0% | ? | / | 1% | 15%
N#Cc1ccc2c(=O)n(-c3ccccc3)sc2c1 | -32 | -13% | 9% | -5 | ? | 4%
CCN(CC)CC#CCC(O)(c1ccccc1)c1ccc(Br)cc1 (centres undefined) | -28 | -24% | 10µM* | / | -7% | -6%
O=C(CNC(=O)c1ccncc1)N/N=C/c1ccc(Br)cc1 | -109* | -7% | -7% | 11 | -1% | -5%
CC1(C)CC(=O)c2c(oc3c(Cl)cc(NS(=O)(=O)c4ccc(Cl)cc4)cc23)C1 | / | -3% | -18% | / | 12% | /
Cc1ccc2c(=O)cc(C(=O)Nc3sc4c(c3C(=O)NCc3ccco3)CCCC4)oc2c1C | / | 18% | 2% | / | -4% | /
CCNC(=S)NC1CC2CCCC(C1)N2Cc1ccc(C)cc1 (centres undefined) | -44 | -31% | -24% | 15 | 3% | -1%
COc1ccccc1N1CCN(C(=O)c2cc(-c3ccccc3)nc3c2cnn3C(C)C)CC1 | -2 | 4% | 11µM* | -2 | -5% | 0%
CC(=O)c1cccc(Nc2nn(-c3ccc(OC(F)(F)F)cc3)nc2C(C)=O)c1 | / | 4% | -1% | / | -2% | /
COc1ccc(CNCCC(c2ccccc2)c2ccc3c(c2)OCO3)cc1 (centres undefined) | -81* | ? | ? | -24 | 3% | -11%
CC1=C(c2ccc(C)c(C)c2)S(=O)(=O)N=C1N1CCC(C(=O)NC(C)Cc2ccco2)CC1 (centres undefined) | / | 1% | 3% | / | 4% | /
CC1(C)Cc2c(cnn2-c2ccc(F)cc2)C(NC(=O)c2ccoc2)C1 (centres undefined) | -81* | -5% | -38% | ? | 4% | 2%
Cc1ccc(NC(=S)NCCSc2ccc(Cl)cc2)c(C)c1 | 6 | ? | 10µM* | 9 | 8% | -2%
COc1ccc(CC(=O)c2ccc(OC3OC(CO)C(O)C(O)C3O)cc2O)cc1 (centres undefined) | 17 | 4% | 10% | -95* | -7% | 0%
CCC(C)(C)NC(=O)c1ccccc1Oc1ccccc1 | 4 | -10% | 14µM* | 14 | -5% | 13%

Screening results from PubChem.
